Data on 111 sequences can be found in the supplement of paper PMC3334620.

Whole data set: some 33,000 sequences, median “E-score (-0.5 to 0.5)” near -0.054, cut for the highest 2% near 0.39. Many of the other results were omitted from the sample, so the highest values are more common in it than they were.

This assay deals with Ylr278c (UniProt Q05854). Nature of the assay: PBM E-score (8-mer binding enrichment) (E-score (-0.5 to 0.5)); higher = stronger / more preferred TF binding. Conditions: protein concentration: 200 nM; construct: GST-DNA-binding domain. As to the method: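 Universal 'all 10-mer' protein binding microarrays (Agilent AMADID 015681) probed with GST-tagged S. cerevisiae TFs (full-length or DBD) made by in vitro transcription/translation (PURExpress), about 100-200 nM. Bound TF was detected with fluorescent anti-GST. Each ungapped 8-mer (which stands for itself and its reverse complement) is scored by the PBM enrichment score (E-score), a modified Wilcoxon-Mann-Whitney statistic from -0.5 to +0.5, computed with the Universal PBM Analysis Suite. Scale: above 0.35 generally sequence-specific binding.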
Chain of UniProt Q05854 (Q05854 whole entry, the tested form may be a part): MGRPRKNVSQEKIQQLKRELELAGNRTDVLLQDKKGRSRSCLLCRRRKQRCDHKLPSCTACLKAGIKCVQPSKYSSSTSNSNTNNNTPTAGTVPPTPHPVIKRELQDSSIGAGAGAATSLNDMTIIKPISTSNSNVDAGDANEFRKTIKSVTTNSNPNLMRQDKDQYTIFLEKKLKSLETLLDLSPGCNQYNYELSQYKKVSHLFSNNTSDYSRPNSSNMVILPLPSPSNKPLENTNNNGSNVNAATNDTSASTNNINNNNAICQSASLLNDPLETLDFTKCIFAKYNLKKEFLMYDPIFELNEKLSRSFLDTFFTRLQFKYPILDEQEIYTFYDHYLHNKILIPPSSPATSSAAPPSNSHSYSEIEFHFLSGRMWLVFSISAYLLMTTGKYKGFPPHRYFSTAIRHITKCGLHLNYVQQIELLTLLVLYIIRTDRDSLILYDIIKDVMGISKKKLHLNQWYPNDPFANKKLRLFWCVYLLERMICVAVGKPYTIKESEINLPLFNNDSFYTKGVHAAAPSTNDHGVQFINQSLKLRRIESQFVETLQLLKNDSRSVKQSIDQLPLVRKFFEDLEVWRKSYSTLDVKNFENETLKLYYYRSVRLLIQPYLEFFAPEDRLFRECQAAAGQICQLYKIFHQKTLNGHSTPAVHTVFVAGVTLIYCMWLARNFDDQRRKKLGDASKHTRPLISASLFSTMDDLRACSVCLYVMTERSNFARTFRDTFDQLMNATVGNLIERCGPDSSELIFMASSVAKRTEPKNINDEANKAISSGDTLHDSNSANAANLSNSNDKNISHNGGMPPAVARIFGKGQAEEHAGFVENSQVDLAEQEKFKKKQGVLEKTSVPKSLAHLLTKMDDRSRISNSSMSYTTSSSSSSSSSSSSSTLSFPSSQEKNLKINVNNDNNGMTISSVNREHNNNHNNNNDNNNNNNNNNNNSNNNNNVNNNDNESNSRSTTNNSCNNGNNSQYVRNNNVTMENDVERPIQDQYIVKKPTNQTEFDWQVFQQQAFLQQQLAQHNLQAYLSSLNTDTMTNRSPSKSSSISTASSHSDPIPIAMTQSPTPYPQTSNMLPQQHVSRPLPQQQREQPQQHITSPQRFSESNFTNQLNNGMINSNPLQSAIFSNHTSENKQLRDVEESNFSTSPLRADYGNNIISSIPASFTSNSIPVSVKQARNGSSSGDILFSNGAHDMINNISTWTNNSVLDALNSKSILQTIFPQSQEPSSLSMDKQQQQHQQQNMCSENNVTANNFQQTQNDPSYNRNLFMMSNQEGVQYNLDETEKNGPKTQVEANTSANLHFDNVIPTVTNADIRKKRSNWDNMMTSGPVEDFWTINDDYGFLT
On to AATGCGAG, for which the “PBM E-score” value is 0.00781. With CCGCCCGG the figure was 0.402; with ATCGGCGC, 0.326; with GCGGGATA, 0.266. As for CGCGGACC, the “PBM E-score” value was determined as 0.386. With CGGAAAAC the figure was 0.373; with GATCGGAC, 0.434. On to GTGGCAAC, for which the “PBM E-score” value was -0.0372. For the sequence CTGAGGAC, the “PBM E-score” value stood at 0.0445. As to AATATCCG, the “PBM E-score” value worked out at 0.423.

Regarding ATCCCCGG, the “PBM E-score” value stood at 0.425. The value for AACGGTCT was -0.0855. As to GCTCCGCC, the “PBM E-score” value turned out to be 0.382. The value for CGGATTTA was 0.451. As to AGTGCGAG, the “PBM E-score” value is -0.276. With ATCCGGGG the figure was 0.414.

Regarding CCGTCCCG, the “PBM E-score” value was found to be 0.348.

On to ATTCCGTC, for which the “PBM E-score” value stood at 0.362. On to GCCGGCGC, for which the “PBM E-score” value turned out to be 0.396. With CAAGGAGA the figure was -0.105; with ACCCAGTC, -0.0927; with CCTAGAAC, -0.0753. With AGTCCTGC the figure was -0.116; with ACAGGAGT, -0.0336; with CGCCGTAC, 0.163.

Consider AATATGCC, for which the “PBM E-score” value came to -0.0168. The value for CGTCCGGA was 0.43; that for ATTGTAGG was -0.0526; that for CTTACCTC was -0.0434.

As to ACTCGGAC, the “PBM E-score” value was determined as 0.383. The value for CGGAGCGC was 0.391; that for GGACGGAA was 0.337. With CGGCCGTA the figure was 0.225; with CCGCCGCC, 0.304.

As to AAGCAAAT, the “PBM E-score” value was determined as -0.19. With CGCCCGGC, the “PBM E-score” value came to 0.292. Turning to ACGGGGGA, the “PBM E-score” value was 0.0207. With TAAGAGGA the figure was -0.0178; with AGCCGGGC, 0.167. Turning to CCATCGCC, the “PBM E-score” value was 0.075. With ATCGCTTG the figure was -0.321. Regarding CGGAGCTC, the “PBM E-score” value stood at 0.441. With CACCCCGG the figure was 0.314; with GTAAGAAA, -0.0755. The value for CTTTACAC was 0.022; that for ACATCCGC was 0.352. Take CCTCGGCG: the “PBM E-score” value was 0.359.

As for ATTTAAGA, the “PBM E-score” value came out at -0.154.

With CCCGAGGA, the “PBM E-score” value is 0.061. With CATGTCCG, the “PBM E-score” value is 0.384.

In the case of AGGCCTAC, the “PBM E-score” value came to -0.167. Turning to CGCTTCTC, the “PBM E-score” value is 0.168.

For CCCGCGGC, the “PBM E-score” value turned out to be 0.336.

With ACTAGAAG, the “PBM E-score” value was determined as -0.121.

Turning to AGCGTCTC, the “PBM E-score” value was 0.0181. In the case of CGGACTAA, the “PBM E-score” value was found to be 0.423.

Turning to AGTTCCTG, the “PBM E-score” value came out at -0.0874.

For the sequence ACGCTCCG, the “PBM E-score” value stood at 0.399. For the sequence GCCCGGCA, the “PBM E-score” value is 0.255. Turning to CCTAAACG, the “PBM E-score” value came out at -0.0312.

For ACCCCCGA, the “PBM E-score” value is 0.261. With ACGCAAAG the figure was -0.0959; with GTCCGATA, 0.414. Consider CGGCCACG, for which the “PBM E-score” value stood at -0.0321. With TCCGGAAA, the “PBM E-score” value came out at 0.456. With ACCGGGGG, the “PBM E-score” value is 0.293. The value for ATCTCCCG was 0.301; that for CGCCTCCA was 0.0143; that for CTAGCGGC was 0.0333. With ATGCTCCA the figure was -0.0254; with CCGCCGGA, 0.462.

Turning to CAGGAGTA, the “PBM E-score” value was determined as -0.0482.

Regarding TATCCGCA, the “PBM E-score” value turned out to be 0.271. As to ATGCTGCA, the “PBM E-score” value is -0.178. With ATAAGACC the figure was 0.0726. The value for CGCTCCCG was 0.115; that for CGAGAAAA was -0.0264; that for CGCCATAG was -0.135.

Turning to ACGGACAT, the “PBM E-score” value stood at 0.392.

On to AGCCTCCG, for which the “PBM E-score” value was determined as 0.381. With CATCTCCA the figure was 0.0295; with ATTCCGAG, 0.445. Consider GGCCGGCA, for which the “PBM E-score” value is 0.394. The value for GAGAGTTA was -0.158; that for GTGTCGTA was -0.209; that for GACCATGA was 0.0081. AAACGACC: the “PBM E-score” value was found to be -0.0492.

On to AAGCTGCC, for which the “PBM E-score” value is -0.234. In the case of CAACTTCC, the “PBM E-score” value is 0.22. With CAGAATAG the figure was -0.179; with CAACGGCG, 0.207.

On to TGCGGAAA, for which the “PBM E-score” value is 0.334. With CCCTTTAA the figure was -0.0852. With CCCACTGA the figure was -0.155. For the sequence ATCCTGGA, the “PBM E-score” value is -0.101. For the sequence CTCCTCAC, the “PBM E-score” value was -0.185. With AACGGAAT the figure was 0.379; with CCTCCGGC, 0.448. As to GCCTCGGA, the “PBM E-score” value is 0.352.

For the sequence AGCCGGCT, the “PBM E-score” value was determined as 0.247. With CCGGGGTA the figure was 0.408; with CCGGCCGG, 0.461. With CAGGAAAA the figure was 0.00343. The value for AGAGGCTA was -0.164. For the sequence CACGGAAC, the “PBM E-score” value was found to be 0.276. For the sequence CCCCGACA, the “PBM E-score” value came out at 0.301. For the sequence GGGGTCAC, the “PBM E-score” value was -0.0137. The value for AACACCGC was 0.27; that for CCGGCGGC was 0.407; that for CCGCTCCG was 0.444. With CGGAGGAG the figure was 0.417.
